PRMT1 inh: inhibitors of human PRMT1 | Q99873 | recombinant PRMT1, activity-based probe fluorescence polarization | inhibition, % at 2.79 µM | actives 1.3% (n = 370,000) | AID 652257;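 active = inhibition above about 21% made by adding two undisclosed values, limit read from the data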
M18AAP inhibitor: PfM18AAP enzyme inhibition. inhibition, % at 7.35 µM. recombinant PfM18AAP, H-Glu-NHMec fluorogenic cleavage. actives 1.2% (n = 290,000);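 active = inhibition above the campaign mean inhibition over all tested compounds plus 3 SD, cut at about 28% in these data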;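 also: 0% = plate median of test compound wells and 100% = 2 mM ZnCl2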
MBD2 DNA inh: blocks human MBD2 binding to methylated DNA; Q9UBB5; TR-FRET, MBD2 binding to methylated oligonucleotide; inhibition, % at 4.4 µM; actives 0.31% (n = 370,000); AID 686964; in the data active = inhibition above about 13%
Target sequence (Q9UBB5 whole entry, looked up): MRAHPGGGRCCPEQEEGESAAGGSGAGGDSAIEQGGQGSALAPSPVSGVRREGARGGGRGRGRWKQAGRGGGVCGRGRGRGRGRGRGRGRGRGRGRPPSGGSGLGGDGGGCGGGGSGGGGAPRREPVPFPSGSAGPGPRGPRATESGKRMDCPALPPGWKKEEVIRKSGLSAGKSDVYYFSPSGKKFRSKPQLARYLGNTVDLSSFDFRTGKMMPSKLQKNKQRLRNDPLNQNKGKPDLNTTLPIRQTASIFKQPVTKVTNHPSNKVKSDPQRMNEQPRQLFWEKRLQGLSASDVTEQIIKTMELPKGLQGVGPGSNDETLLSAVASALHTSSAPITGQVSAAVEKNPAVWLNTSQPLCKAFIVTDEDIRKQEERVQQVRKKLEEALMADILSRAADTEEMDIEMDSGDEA
PfGluPho inh: PfG6PD (Plasmodium falciparum) enzyme inhibition | PfGluPho enzyme, NADPH resazurin-diaphorase fluorescence | inhibition, % at 20 µM | actives 0.78% (n = 350,000);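 active = inhibition reaching at least a set limit at 20 µM in the primary screen, cut at about 59% in these data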;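 also: 0% = DMSO wells with substrate and 100% = DMSO wells lacking glucose-6-phosphate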
UHRF1 MBD2 ctr: UHRF1 methyl-DNA binding inhibition. Q96T88. UHRF1 binding to methylated oligo, TR-FRET. inhibition, % at 4.4 µM. actives 0.75% (n = 370,000). AID 687016;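 also: UHRF1 SRA domain binding a hemimethylated CpG hairpin DNA probe; 0% = median of test compound wells and 100% = reference inhibitor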
PRMT1 inh conf: confirmation of human PRMT1 inhibitors; shares compounds with PRMT1 inh; recombinant His-PRMT1, activity-based probe fluorescence polarization; inhibition, % at 2.79 µM; actives 42% (n = 3,300);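 active = mean inhibition across replicates above the hit cutoff derived for the earlier primary screen, cut at about 22% in these data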
UHRF1 DNA bind: UHRF1 methyl-oligo binding inhibition as MBD2 counter-screen; shares compounds with MBD2 DNA inh; UHRF1 binding to methylated oligonucleotide, TR-FRET; inhibition, % at 4.4 µM; actives 25% (n = 1,000); AID 720530;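 also: UHRF1 SRA domain binding a labeled hemimethylated CpG hairpin DNA; 0% = vehicle only and 100% = reference inhibitor with vehicle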
MBD2 DBD conf: confirmation of human MBD2-DBD methylated oligonucleotide binding inhibitors. shares compounds with MBD2 DNA inh. TR-FRET MBD2-DBD binding to methylated oligonucleotide. inhibition, % at 4.4 µM. actives 26% (n = 1,000); in the data active = inhibition above about 14%
Starred values were filed as active, the others as inactive; . = no result given. This is a sample that favours compounds with a hit; in the whole collection about 3.3% have one here. Rule as the data show it, unless noted: active = inhibition above about 21%; inactive = the rest.

SMILES | PRMT1 inh | M18AAP inhibitor | MBD2 DNA inh | PfGluPho inh | UHRF1 MBD2 ctr | UHRF1 DNA bind | MBD2 DBD conf | others
O=C1NC(=O)N(CCc2ccc(F)cc2)C(=O)/C1=C/c1ccco1 | 35.4* | 7.9 | 74.0* | 25.9 | 97.3* | 22.6* | 15.7* | PRMT1 inh conf=3.3
CCc1ccc(N2C(=O)NC(=O)/C(=C/c3cccn3CCOc3ccc(C)cc3)C2=O)cc1 | 3.1 | 2.6 | 1.5 | -13.5 | 0.2 | . | .
O=C(O)c1cc2ccccc2n1C1CCN(Cc2ccccc2)CC1 | -1.3 | . | 3.5 | . | -1.2 | . | .
COC1C(C)OC(OC2CC(C)(O)Cc3cc4c(c(O)c32)C(=O)c2c(O)cc3c(c2C4=O)OC2OC3(C)C(O)C(N(C)C)C2O)C(OC)C1(C)OC (centres undefined) | 123.9* | . | 107.5* | 27.4 | 96.6* | 102.1* | 108.8* | PRMT1 inh conf=98.4*
CC(C)N1C(=O)/C(=C/C=C/c2ccco2)C(=O)N(Cc2ccco2)C1=O | 29.3* | 26.9 | 19.3* | 25.6 | 50.1* | 18.9 | 10.8 | PRMT1 inh conf=15.8
CC[n+]1c(-c2ccccc2)c2cc(N)ccc2c2ccc(N)cc21 | 36.9* | . | 70.0* | 50.3 | 71.5* | 77.4* | 80.3* | PRMT1 inh conf=11.0
Cc1ccc(/C=C2\C(=O)NC(=S)N(c3ccc(F)cc3)C2=O)o1 | 7.0 | -2.4 | -1.5 | 3.3 | -1.6 | . | .
Cc1cc(C)cc(OCCOc2cccc(C=C3C(=O)NC(=O)NC3=O)c2)c1 | 5.6 | 8.6 | -5.5 | 5.2 | -3.6 | . | .
COc1ccccc1C=C1C(=O)NC(=S)NC1=O | 29.6* | . | -3.5 | -9.2 | 1.7 | . | . | PRMT1 inh conf=38.7*
CN(C)c1ccc(/C=C2/C(=O)NC(=O)N(Cc3ccco3)C2=O)cc1 | 28.9* | 16.3 | 15.0* | 13.1 | 68.3* | 25.2* | 11.5 | PRMT1 inh conf=3.2
Cc1ccc2ccccc2c1NC(=O)CNC1CCCCC1 | -0.1 | -0.2 | 18.1* | -13.7 | 0.4 | 3.6 | 4.7
CCOC(=O)C1C(OC(=O)c2ccccc2)CC2CCC1N2C (centres undefined) | -3.1 | . | 0.7 | -7.2 | -1.4 | . | .
NC(Cc1ccc(Cl)cc1)c1csc(Nc2ccccn2)n1 (centres undefined) | -1.2 | . | -2.3 | . | -3.3 | . | .
CCN(CC)c1ccc(/C=C2/C(=O)NC(=O)N(Cc3ccco3)C2=O)cc1 | 29.7* | 13.7 | 18.4* | 19.9 | 72.1* | 28.7* | 13.9* | PRMT1 inh conf=3.2
O=C1NC(=O)N(Cc2ccc(F)cc2)C(=O)/C1=C\c1ccc([N+](=O)[O-])s1 | 39.3* | -9.8 | 1.6 | 71.2* | -2.7 | . | . | PRMT1 inh conf=71.9*
Fc1ccc(CNCCc2ccccc2F)cc1 | 0.1 | 4.0 | 1.0 | -16.4 | -0.1 | . | .
COc1ccccc1/C=C1\C(=O)NC(=S)N(c2ccccc2)C1=O | 38.2* | 7.2 | -2.2 | 20.0 | 1.2 | . | . | PRMT1 inh conf=21.2*
Cc1cc(/C=C2\C(=O)NC(=O)N(c3ccc(Cl)cc3)C2=O)c(C)n1-c1cccc(C(=O)O)c1 | 20.6 | 11.6 | 4.8 | -11.0 | 6.3 | . | .
CCSc1cc(C2C(C#N)=C(N)Oc3n[nH]c(C)c32)c(C)o1 (centres undefined) | 3.8 | 9.4 | -3.5 | 2.0 | -8.7 | . | .
CCc1ccccc1NC(=O)CNC1CCCCC1 | 2.1 | 4.0 | 1.9 | -0.5 | 1.6 | . | .
COc1cc(C(c2c(C)[nH]n(-c3ccccc3)c2=O)c2c(C)[nH]n(-c3ccccc3)c2=O)cc(OC)c1OC | 1.2 | 16.9 | 14.4* | 0.1 | 18.2 | 3.0 | 2.1
Clc1cccc(NC2=NCCS2)c1 | 1.4 | . | 4.5 | 30.5 | -0.8 | . | .
COc1cccc(-n2c(O)c(C=NCCN3CCNCC3)c(=O)[nH]c2=S)c1 | -1.6 | 9.5 | -5.7 | 4.4 | 6.7 | . | .
